According to PubChem BioAssay AID1619 (SRMLSC, 2009):
About 830 (0.38%) of roughly 220,000 compounds were called active.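 The calls were made as follows: active = compound inhibiting the enzyme by more than half at any dose during confirmatory dose-response retesting; inconclusive = strong single-dose inhibitors picked by rank but not retested; inactive = the rest.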 These entries were drawn from the full list. Potency and affinity values are given separately.

Biological target: Leucine aminopeptidase (Plasmodium falciparum (isolate 3D7)) (UniProt Q8IL11)
Sequence (Q8IL11 whole entry, looked up): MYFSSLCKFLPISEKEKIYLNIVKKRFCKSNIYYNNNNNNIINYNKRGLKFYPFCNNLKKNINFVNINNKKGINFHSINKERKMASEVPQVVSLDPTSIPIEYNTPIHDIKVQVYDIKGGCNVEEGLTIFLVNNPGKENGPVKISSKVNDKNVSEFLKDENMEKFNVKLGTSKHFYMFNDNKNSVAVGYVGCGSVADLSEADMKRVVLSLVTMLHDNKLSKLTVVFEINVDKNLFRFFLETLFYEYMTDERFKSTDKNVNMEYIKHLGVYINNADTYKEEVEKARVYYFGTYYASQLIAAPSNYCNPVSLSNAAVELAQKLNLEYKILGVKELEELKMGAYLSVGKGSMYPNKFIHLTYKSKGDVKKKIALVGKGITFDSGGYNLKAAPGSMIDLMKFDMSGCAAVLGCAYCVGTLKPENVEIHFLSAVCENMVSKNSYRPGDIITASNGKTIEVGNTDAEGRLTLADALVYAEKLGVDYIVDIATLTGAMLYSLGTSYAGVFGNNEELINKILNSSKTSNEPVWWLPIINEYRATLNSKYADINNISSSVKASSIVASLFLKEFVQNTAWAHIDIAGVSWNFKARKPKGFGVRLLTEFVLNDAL
Test: P. falciparum M17LAP inhibitors, primary screen, biochemical, fluorogenic H-Leu-NHMec substrate, 1536-well (AID 1619);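 also: plate controls were full reaction with DMSO carrier for no effect and no enzyme background for full effect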
Details: recombinant M17LAP, H-Leu-NHMec fluorogenic kinetic assay; at 30 µM; active compounds read high

inhibition, inactive:
Cc1cccc(Nc2nnc(SCC(=O)c3ccc(Br)s3)s2)c1C 23%, CN(C(=O)CSc1nnc(-c2ccc(Cl)cc2)n1CC1CCCO1)C1CCS(=O)(=O)C1 (centres undefined) -0.82%, CSc1nc2nc(C)cc(-c3ccccc3)n2n1 -6.85%, COc1ccc(CNc2nc3nc(C)cc(C)n3n2)cc1OC 4.62%, COc1cc(C)nc2nc(SCc3ccccc3)nn12 -4.54%, CSc1nc2nc(-c3ccccc3)cc(C(F)(F)F)n2n1 -8.74%, Nc1nc2nc(-c3ccc(OCc4ccccc4)cc3)cc(C(F)(F)F)n2n1 -1.91%, Cc1nc2nc(COc3ccccc3)nn2c(C)c1Cl -4.07%, COc1ccc(CNc2ncccn2)cc1OC -2.62%, Cc1cc(C)n2nc(SCc3ccccc3)nc2n1 -5.69%, COC(=O)c1c(NC(=O)Cn2cnc([N+](=O)[O-])n2)sc2c1CCC(C)C2 (centres undefined) 1.07%, O=C(NC1CCN(Cc2ccccc2)CC1)C1CCN(c2nnc(-n3cccc3)s2)CC1 -1.52%, Nc1cc(C(F)(F)F)ccc1Nc1ccccc1 -4.7%, CCCCOC(=O)Nc1ccccc1C(=O)N1CCCC1 10.4%, CCOC(=O)C(C(=O)NCC1CCCO1)C1CCCCC1 (centres undefined) 5.23%, CCOC(=O)C1(O)CSc2nc3sc(C(=O)O)c(C)c3c(=O)n21 (centres undefined) -2.76%, COc1ccc(-c2noc(CN(C)Cc3ccc(C)o3)n2)cc1 1.39%, COc1cc([N+](=O)[O-])ccc1NC(=O)CN1CCN(C(=O)c2ccco2)CC1 17.7%, COc1cc2c(C(=O)N3CCN(c4cccc(Cl)c4)CC3)cn(CC(C)C)c(=O)c2cc1OC -4.76%, CC1(C)Cc2c(c(N3CCOCC3)nc3sc4c(N5CCOCC5)nnnc4c23)CS1 -1.05%, CCc1ccc(NC2=NCC(=O)N2c2ccc3c(c2)OCCO3)cc1 -5.16%, CCOC(=O)C1(CC2CC2)CCN(Cc2cn[nH]c2-c2cccc(F)c2)CC1 -3.31%, Cc1ccc(NC(=O)c2ccccc2OCC(=O)c2ccccc2)cc1 3.34%, O=C(Cc1cc(=O)[nH][nH]1)N/N=C/C(Cl)=C/c1ccccc1 52.8%, O=C(Cc1ccc(Cl)cc1)N/N=C/c1c(Cl)cccc1Cl -10.8%, CC(/C=N/NC(=O)Cc1cccn1C)=C\c1ccccc1 32.7%, CC(/C=N/NC(=O)Cc1cccs1)=C\c1ccccc1 -13.2%, O=C(Cc1cccs1)N/N=C/C(Cl)=C/c1ccccc1 -2.46%, O=C(Cc1cc(=O)[nH][nH]1)N/N=C/c1c(Cl)cccc1Cl 47.6%
